The text below walks through data of ChEMBL document CHEMBL1201862, “PubChem BioAssay data set” (2004).

Screen size: about 44,000 sequences; about 2,900 (6.6%) were called active. No stated cut-off is given here; in the data, active = GI50 up to about 1.1 µM and inactive = higher. A selection follows. Measured potencies and affinities stand elsewhere.

The test system of this test is MDA-MB-231.
For orientation: GI50 means the concentration giving 50% growth inhibition. With “[Bis(aminomethyl)tetramethylenesilane]tetrachloropaltinum(IV), CHEMBL2146189”, the concentration for 50% growth inhibition (GI50) came to 21 µM.

In the case of “[Bis(aminomethyl)pentamethylenesilane]tetrachloropaltinum(IV), CHEMBL2146204”, the GI50 was determined as 19.6 µM. CISPLATIN, CHEMBL11359 returned a GI50 of 22.4 µM.

“[Bis(aminomethyl)tetramethylenesilane]dichloropaltinum(II), CHEMBL2146205” came in with a 50% growth inhibitory concentration (GI50) of 48.6 µM. For the substance “[Bis(aminomethyl)pentamethylenesilane]dichloropaltinum(II), CHEMBL2146202”, the concentration for 50% growth inhibition (GI50) was 2.01 µM. Turning to “[Bis(aminomethyl)dimethylsilane]tetrachloroplatinum(IV), CHEMBL2146190”, the 50% growth inhibitory concentration (GI50) was 60.1 µM.
